This is an account of results in PubChem BioAssay (NCATS).

Inconclusive results are not listed. A call without a number means that no potency is given here. Active and inactive are the calls of the source. Calls come from the whole dose curve; as a rule, active = well fitted curve in the direction sought with a large enough effect; inconclusive = small, poorly fitted or top-dose-only effect, or another doubt; inactive = no such curve, though single readings can be large; an effect the other way counts as inactive or inconclusive.

Sequence of Ubiquitin carboxyl-terminal hydrolase 1 (Homo sapiens) (O94782 whole entry, looked up): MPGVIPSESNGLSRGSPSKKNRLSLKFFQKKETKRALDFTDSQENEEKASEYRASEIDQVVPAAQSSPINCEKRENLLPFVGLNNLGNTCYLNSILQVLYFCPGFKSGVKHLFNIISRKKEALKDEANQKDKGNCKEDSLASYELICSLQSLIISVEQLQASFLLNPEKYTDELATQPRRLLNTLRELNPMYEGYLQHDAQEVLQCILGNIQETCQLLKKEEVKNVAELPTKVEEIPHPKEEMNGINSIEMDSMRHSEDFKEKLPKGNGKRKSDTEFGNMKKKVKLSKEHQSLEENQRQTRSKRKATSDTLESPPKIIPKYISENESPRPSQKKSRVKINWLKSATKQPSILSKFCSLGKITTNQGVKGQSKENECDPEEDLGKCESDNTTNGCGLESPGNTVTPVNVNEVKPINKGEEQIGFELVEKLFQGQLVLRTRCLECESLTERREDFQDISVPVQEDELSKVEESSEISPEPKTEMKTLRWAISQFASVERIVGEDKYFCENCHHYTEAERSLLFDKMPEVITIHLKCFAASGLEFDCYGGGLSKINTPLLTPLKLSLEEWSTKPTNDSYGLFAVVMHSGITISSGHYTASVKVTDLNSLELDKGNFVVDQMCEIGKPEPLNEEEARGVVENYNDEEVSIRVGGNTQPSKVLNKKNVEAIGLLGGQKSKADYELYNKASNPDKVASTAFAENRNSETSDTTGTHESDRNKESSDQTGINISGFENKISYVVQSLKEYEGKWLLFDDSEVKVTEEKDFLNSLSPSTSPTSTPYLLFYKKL

The target of one assay is ATP-dependent 6-phosphofructokinase (Trypanosoma brucei brucei) (UniProt O15648). The assay is described as follows: qHTS Assay to Find Inhibitors of T. brucei phosphofructokinase: hit validation (AID 492961).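 Note: luminescence reports ADP formed as PFK phosphorylates fructose-6-phosphate with ATP.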 The settings on record: T. brucei PFK, ADP-Glo luminescence; series mostly up to 51.4 µM. An outline of the steps: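 Reaction: 0.1 M triethanolamine pH 8.0, 5 mM MgCl2, F6P 0.5 mM, ATP 0.1 mM, PFK 1.25 nM, 45 min RT. Read-out: ADP-Glo luminescence. Analysis: concentration-response fits, classed by r2 and efficacy.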
Sequence of ATP-dependent 6-phosphofructokinase (Trypanosoma brucei brucei) (O15648 whole entry, looked up): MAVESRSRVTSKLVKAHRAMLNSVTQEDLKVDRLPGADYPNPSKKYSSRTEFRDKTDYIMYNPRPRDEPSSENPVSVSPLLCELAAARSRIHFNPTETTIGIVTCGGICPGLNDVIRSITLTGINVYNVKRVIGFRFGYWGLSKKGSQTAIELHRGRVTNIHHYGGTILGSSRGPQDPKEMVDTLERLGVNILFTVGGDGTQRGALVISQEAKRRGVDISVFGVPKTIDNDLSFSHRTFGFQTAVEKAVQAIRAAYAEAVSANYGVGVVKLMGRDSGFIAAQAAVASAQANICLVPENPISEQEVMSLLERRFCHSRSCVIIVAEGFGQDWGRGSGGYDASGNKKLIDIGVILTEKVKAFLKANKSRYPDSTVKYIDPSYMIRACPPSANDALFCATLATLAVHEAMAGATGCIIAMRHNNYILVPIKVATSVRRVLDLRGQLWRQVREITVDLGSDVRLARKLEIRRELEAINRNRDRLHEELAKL
For orientation: In qHTS, concentration-response curves come from the screen itself.
Take `CCCOC(=O)c1ccccc1`: the Potency result was “inactive”.

Consider `Cn1c(=O)c2c(ncn2CC2OCCO2)n(C)c1=O`, for which the Potency result is “inactive”.

As for `CC(=O)CCC(=O)O`, the Potency result is “inactive”.

With `NC(CSCC(=O)O)C(=O)O` (stereo not drawn), the Potency entry is “inactive”.

As to `Cc1c(O)cccc1C(=O)N[C@@H](CSc1ccccc1)[C@H](O)CN1C[C@H]2CCCC[C@H]2C[C@H]1C(=O)NC(C)(C)C`, the Potency result is “inactive”.

Consider `Nc1ccc(S(=O)(=O)Nc2ccccc2)cc1`, for which the Potency result is “inactive”.

In the case of `NCC(=O)CCC(=O)O`, the Potency entry was “inactive”.

`O=C(O)CC(O)C(=O)O` (stereo not drawn): the Potency entry was “inactive”.

With `COc1cc2[nH]c(=O)[nH]c(=O)c2cc1OC`, the Potency result is “inactive”.

In the case of `Cc1ccc(C(C)C)cc2c(C)ccc1-2`, the Potency result was “inactive”.

Consider `Cc1cc2c(cc1S(N)(=O)=O)S(=O)(=O)CCC2`, for which the Potency entry was “inactive”.

`O=C1NS(=O)(=O)c2ccccc21`: the Potency result is “inactive”.

Take `NS(=O)(=O)c1cc2c(cc1Cl)NC(CSCc1ccccc1)=NS2(=O)=O`: the Potency entry is “inactive”.

On to `NCCNCCNCCNCCN`, for which the Potency result was “inactive”.

The next assay has as its target Ubiquitin carboxyl-terminal hydrolase 1 (Homo sapiens) (UniProt O94782). Put plainly: Inhibitors of USP1/UAF1: Pilot qHTS (AID 504865).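 Note: rhodamine fluorescence freed from ubiquitin-rhodamine substrate followed over time; top concentration of the series differs between compounds; nearly all actives have a fitted effect of over 35% in size.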 Particulars: purified USP1/UAF1, Ub-rhodamine cleavage fluorescence; series mostly up to 114 µM. The procedure, abridged: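 USP1/UAF1 complex at 1 nM preincubated 15 min at room temperature with compound, then Ub-Rho substrate added at 150 nM final. Fluorescence (480/540 nm) read kinetically in 50 mM HEPES pH 7.8, 0.5 mM EDTA, 1 mM TCEP, 0.1 mg/ml BSA, 0.01% Tween-20.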
In the case of `Nc1nc2c(ncn2CCC(CO)CO)c(=O)[nH]1`, the Potency entry was “inactive”.

In the case of `CC1(C)[C@@H]2CC[C@@]1(C)C(=O)C2`, the Potency entry was “inactive”.

For `NC(=O)NC(=O)Cc1ccccc1`, the Potency result is “inactive”.

On to `CCOC(=O)c1ccc(O)cc1`, for which the Potency result was “inactive”.

Regarding `CCn1cc(C(=O)O)c(=O)c2cnc(N3CCNCC3)nc21`, the Potency entry was “inactive”.

As for `CC(=O)Nc1ccc(/C=N/NC(N)=S)cc1`, the Potency result was “inactive”.

In the case of `CCN(CC)CCSC(=O)C(c1ccccc1)c1ccccc1`, the Potency result is “inactive”.

For the molecule `CC(=O)Oc1ccc(C2(c3ccc(OC(C)=O)cc3)C(=O)Nc3ccccc32)cc1`, the Potency entry is “inactive”.

With `Cc1ncc(COP(=O)(O)O)c(C=O)c1O`, the Potency result is “inactive”.

In the case of `CC12CCC(CC1)C(C)(C)O2`, the Potency result was “inactive”.

For `CCCCN(CCCC)CCCOC(=O)c1ccc(N)cc1`, the Potency entry was “inactive”.

Regarding `[O-][n+]1cccc(CO)c1`, the Potency result is “inactive”.

For `Oc1cn2c(n1)Nc1ccc(Cl)c(Cl)c1C2`, the Potency entry was “inactive”.

For `CCCCC(CC)COC(=O)c1ccccc1O` (stereo not drawn), the Potency result was “inactive”.

Consider `CN1CCC[C@@H]1Cc1c[nH]c2ccc(CCS(=O)(=O)c3ccccc3)cc12`, for which the Potency result is “inactive”.

In the case of `CC(C)(C)C(=O)NCCCC(=O)O`, the Potency result is “inactive”.

For the molecule `CC(C)(C)NCC(O)COc1ccc(NC(=O)NC2CCCCC2)cc1` (stereo not drawn), the Potency entry was “inactive”.

Turning to `Oc1cccc(O)c1`, the Potency entry is “inactive”.

`Cn1cc[nH]c1=S`: the Potency entry was “inactive”.

As to `O=C1O[C@H]([C@@H](O)CO)C(O)=C1O`, the Potency entry was “inactive”.

Regarding `NC(=O)NNc1ccccc1`, the Potency entry was “inactive”.

On to `O=C(O)[C@@H]1CSCN1`, for which the Potency result was “inactive”.

Turning to `NC(=O)N/N=C/c1ccc([N+](=O)[O-])o1`, the Potency entry is “inactive”.

On to `Cc1cccc(C)c1NC(=O)CN(CC(=O)O)CC(=O)O`, for which the Potency entry is “inactive”.

With `CCCCc1ncc(/C=C(\Cc2cccs2)C(=O)O)n1Cc1ccc(C(=O)O)cc1`, the Potency result is “inactive”.

Consider `CCCOC(=O)c1ccccc1`, for which the Potency entry was “inactive”.

As for `Cn1c(=O)c2c(ncn2CC2OCCO2)n(C)c1=O`, the Potency entry was “inactive”.

`CC(=O)CCC(=O)O`: the Potency entry is “inactive”.

Regarding `NC(CSCC(=O)O)C(=O)O` (stereo not drawn), the Potency result is “inactive”.

On to `Cc1c(O)cccc1C(=O)N[C@@H](CSc1ccccc1)[C@H](O)CN1C[C@H]2CCCC[C@H]2C[C@H]1C(=O)NC(C)(C)C`, for which the Potency result was “inactive”.

On to `Nc1ccc(S(=O)(=O)Nc2ccccc2)cc1`, for which the Potency entry was “inactive”.

For `NCC(=O)CCC(=O)O`, the Potency entry is “inactive”.

On to `O=C(O)CC(O)C(=O)O` (stereo not drawn), for which the Potency entry was “inactive”.

Consider `COc1cc2[nH]c(=O)[nH]c(=O)c2cc1OC`, for which the Potency entry is “inactive”.

On to `Cc1ccc(C(C)C)cc2c(C)ccc1-2`, for which the Potency entry is “inactive”.

With `Cc1cc2c(cc1S(N)(=O)=O)S(=O)(=O)CCC2`, the Potency entry is “inactive”.

Take `O=C1NS(=O)(=O)c2ccccc21`: the Potency result is “inactive”.

Take `NS(=O)(=O)c1cc2c(cc1Cl)NC(CSCc1ccccc1)=NS2(=O)=O`: the Potency result is “inactive”.

For the molecule `NCCNCCNCCNCCN`, the Potency entry was “inactive”.
